HCMV antiviral = qHTS Assay for inhibitors of the human cytomegalovirus (HCMV); activity change, negative = inhibition, % at 57.5 µM; AID 1259415, 2018; HFF cells, HCMV-luciferase reporter, 72 h; stronger effect = lower value; actives 4.5% (n = 410,000); in the data active = activity change below about -60%; inconclusive = no clear call, values can overlap the other calls; inactive = above about -39%; note: % is set by controls: 0 for no effect and ±100 for the full control effect
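Two compound doses tested in HFFs infected with HCMV-luciferase, MOI 1 PFU/cell, 72 h at 37C. Lysate luminescence read with OneGlo; data normalized against buffer-only and 10uM Salinomycin inhibitor controls.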
Pf growth 48h = Primary qHTS for delayed death inhibitors of the malarial parasite plastid, 48 hour incubation. P. falciparum luciferase growth in erythrocytes, 48 h. Potency, µM (highest dose often 28.7 µM), without a hit: at the highest dose activity change, negative = inhibition, usual class: inhibitors. actives 5.9% (n = 310,000). AID 504832, 2011; note: potency is the fitted concentration of half-maximal effect; % is set by controls: 0 for no effect and ±100 for the full control effect
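Cell-based growth assay: transgenic P. falciparum expressing firefly luciferase, cultured in red cells within RPMI 1640 containing 0.5% w/v Albumax, 24 mM bicarbonate and gentamycin. A drop in luciferase activity indicates inhibition.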
HCV inh = qHTS Assay for Inhibitors of Hepatitis C Virus (HCV); Huh7.5.1 HCVcc-Cre infection, luciferase reporter, 44 h; Potency, µM (top dose mostly 41.8 µM), inactives show at the top dose activity change, negative = inhibition, actives largely listed as inhibitors; actives 3.4% (n = 340,000); AID 651820, 2012; note: potency is the fitted concentration of half-maximal effect; % is set by controls: 0 for no effect and ±100 for the full control effect
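1,000 cells/well; 4 h culture; + compound; + HCVcc-Cre (~0.5 moi); 44 h; luciferase substrate, RT 15 min; read 15 sec.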
Sm TGR inh = qHTS Assay for the Inhibitors of Schistosoma Mansoni Peroxiredoxins; actives 3% (n = 360,000); Schistosoma mansoni thioredoxin glutathione reductase (TGR), Q962Y6; AID 485364, 2010; purified TGR, DTNB reduction, TNB absorbance 405 nm; Potency, µM (titrated, usually from 114 µM), inactives show at the top dose activity change, negative = inhibition, most hits filed as inhibitors; note: potency is the fitted concentration of half-maximal effect; % is set by controls: 0 for no effect and ±100 for the full control effect; nearly all actives have a fitted effect of over 60% in size
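First, TGR (20 nM dispensed) and NADPH were mixed with compound. Second, a 15 min room-temperature incubation followed. Third, further NADPH and then DTNB were added to start the reaction. Finally, TNB absorbance was monitored kinetically.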
SARS PLP yeast = qHTS of Yeast-based Assay for SARS-CoV PLP; Potency, µM (doses to about 32.9 µM), for the others: top-dose activity, positive = growth rescue, actives largely listed as activators; actives 0.19% (n = 330,000); S. cerevisiae expressing SARS-CoV PLpro, growth rescue; AID 485353, 2010; calls by dose curve; note: potency is the fitted concentration of half-maximal effect; 0% is about no effect; nearly all actives have a fitted effect of over 55% in size
Pf growth 96h = Primary qHTS for delayed death inhibitors of the malarial parasite plastid, 96 hour incubation; P. falciparum luciferase reporter growth, 96 h; Potency, µM (titrated, usually from 28.7 µM), for inactives: at the highest dose activity change, negative = inhibition, actives largely listed as inhibitors; actives 6.9% (n = 320,000); AID 504834, 2011; note: potency is the fitted concentration of half-maximal effect; % is set by controls: 0 for no effect and ±100 for the full control effect
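P. falciparum expressing integrated firefly luciferase, in erythrocytes at 2% hematocrit, 0.05% parasitemia, incubated with compounds 96 h at 37 C, 5% CO2. Growth inhibition read as loss of luminescence; two-generation exposure targets delayed-death apicoplast inhibitors.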
HCV confirm = qHTS Assay for Inhibitors of Hepatitis C Virus (HCV): Confirmation Assay for Cherry-picked Compounds; actives 78% (n = 640); Potency, µM (doses to about 41.8 µM), without a hit: at the top dose activity, negative = inhibition, most hits filed as inhibitors; AID 720575, 2013; HCVcc-Cre infectious virus cell assay, luciferase, inhibition; shares compounds with HCV inh; note: potency is the fitted concentration of half-maximal effect; nearly all actives have a fitted effect of over 80% in size
HCV cytotox = qHTS Assay for Inhibitors of Hepatitis C Virus (HCV): Cytotoxicity Counterscreen for Cherry-picked Compounds. shares compounds with HCV inh. HCV host cell line cytotoxicity counterscreen. Potency, µM (highest dose often 41.8 µM), inactives show top-dose activity change, negative = cytotoxicity, actives largely listed as inhibitors. actives 22% (n = 640). AID 720576, 2013;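 note: potency is the fitted concentration of half-maximal effect; 44 h compound exposure; % is set by controls: 0 for no effect and ±100 for the full control effect; nearly all actives have a fitted effect of over 55% in size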
* hit, by the source's call; ? = inconclusive; / = no result given. Sampled rows, rich in hits. Any-hit rate of the full collection: about 15%. Unless noted, calls come from the whole dose curve; as a rule, active = well fitted curve in the direction sought with a large enough effect; inconclusive = small, poorly fitted or top-dose-only effect, or another doubt; inactive = no such curve, though single readings can be large; an effect the other way counts as inactive or inconclusive.

SMILES | HCMV antiviral | Pf growth 48h | HCV inh | Sm TGR inh | SARS PLP yeast | Pf growth 96h | HCV confirm | HCV cytotox
CN1CCc2c(sc(NC(=O)c3ccc([N+](=O)[O-])o3)c2C(N)=O)C1 | -104* | ? | 4µM* | ? | 6% | ? | 14µM* | ?
CC1CCCCN1CCNc1nc(=S)[nH]c2ccccc12 (configuration not stated) | 94 | 3% | 3.5µM* | ? | -2% | 2.3µM* | -6% | -21%
COc1ccc(-n2c(O)c(/C=N/NS(=O)(=O)c3ccc(C)cc3)c3ccccc3c2=O)cc1OC | ? | ? | 17% | -10% | 1% | ? | / | /
CCN1C(=O)CC(N2CCC(Nc3ccc(F)cc3)CC2)C1=O (configuration not stated) | -32 | 24% | -7% | -11% | -20% | ? | / | /
N#Cc1cccc(C=C(C(=O)c2ccccc2)c2ccccc2)c1 | -31 | / | / | / | / | / | / | /
O=C(Nc1ccc([N+](=O)[O-])cc1)/C(=C/c1cccc([N+](=O)[O-])c1)NC(=O)C1CCCCC1 | 15 | ? | ? | 2% | 2% | ? | 22µM* | 48%
CN(C)c1ccc(CN(Cc2ccco2)C(=O)c2ccc(F)cc2)cc1 | -39 | / | / | 2% | / | / | / | /
Cc1ccc(C(=O)c2cc([N+](=O)[O-])ccc2N2CCCCC2)c(C)c1 | -92* | 12µM* | ? | 7% | -43% | 13µM* | ? | -39%
COC(=O)c1cc2ccsc2n1CC(=O)Nc1cc(Cl)ccc1OC | -97* | ? | 3.2µM* | 3% | -2% | -10% | 7.9µM* | 14µM*
O=C(NNc1ccnc2cc(Cl)ccc12)C1CCCCC1 | -82* | 1.7µM* | 2.8µM* | 3% | 3% | 1µM* | 0.89µM* | 1.6µM*
Cc1nn(C)c(C)c1NC(=O)CCSc1nc(-c2ccco2)cc(C(F)(F)F)n1 | ? | -27% | 4µM* | ? | 2% | / | ? | -22%
Cc1ccccc1C(=O)Nc1ccccc1-c1nnn(CC(=O)Nc2ccc3c(c2)OCCO3)n1 | -30 | ? | 5µM* | 9% | 4% | 91% | ? | -11%
COc1ccccc1CNC(=O)CSC1=Nc2ccccc2N=C(c2ccc(F)cc2)C1 | -9 | / | / | -1% | / | / | / | /
COc1ccc(OC)c(NC(=O)Cc2csc(NC(=O)Nc3ccccc3OC)n2)c1 | -9 | ? | 8.9µM* | 2% | -4% | -71% | 10µM* | 37%
CCOc1ccc(-n2c(SCC(=O)N3CCC(C)CC3)nc3c([nH]c4ccccc43)c2=O)cc1 | 7 | / | / | 7% | / | / | / | /
COc1ccc(Cl)cc1NC(=O)C(C)OC(=O)C1=NNC(=O)CC1 (configuration not stated) | -5 | 22% | ? | 4% | 5% | -13% | ? | -14%
O=S(=O)(/C(=C\c1ccc(C(F)(F)F)cc1)c1nc2ccccc2[nH]1)c1ccccc1 | / | / | 1.4µM* | / | / | / | 7.9µM* | -97%
COC(=O)c1ccc(CN2CCc3ccc(NC(=O)c4ccncc4)cc3C2)cc1 | ? | ? | 8.9µM* | -24% | -6% | -1% | 14µM* | ?
O=C(NCCc1cccc(F)c1)C1CCN(S(=O)(=O)c2ccccc2)CC1 | -36 | -3% | -7% | 5% | 1% | -2% | / | /
